aSyn 5UTR inh: MLPCN primary screen, SNCA 5' untranslated region; alpha-synuclein 5'UTR reporter, inhibitor activity; inhibition, % (tested at 7.5 µM); 300,000 tested, 0.82% active; AID 1813, 2009; in the data active = inhibition above about 60%; inconclusive = no clear call, values can overlap the other calls;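 also: H4 neuroglioblastoma cells stably carrying SNCA 5'UTR luciferase fusion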
Jurkat NFkB inh: inhibitors of induced NF-kB luciferase reporter, primary screen, TCR NF-kB activation inhibitor project, cell-based, luminescence, uHTS; inhibition, % at 4 µM; 330,000 tested, 0.53% active; AID 435003, 2010; Jurkat, PMA/ionomycin-induced NF-kB luciferase reporter; in the data active = inhibition above about 50%
697 NFkB inh: inhibitors of PMA/ionomycin-induced NF-kB reporter, 697 cells, primary screen, B-cell NF-kB inhibitor project, cell-based, luminescence, uHTS; inhibition, % at 4 µM; 330,000 tested, 0.33% active; 697 B-cell NF-kB luciferase reporter, 16 h; in the data active = inhibition above about 35%
Gli-Sufu antag: Gli-Sufu pathway antagonists, primary screen, luciferase luminescence, Sufu-KO-LIGHT cells, uHTS; Sufu-KO-LIGHT fibroblasts, Gli luciferase reporter luminescence; 340,000 tested, 0.74% active; AID 588413, 2011; inhibition, % at 5 µM;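 active = inhibition above about 55%, limit read from the data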
CSC inhib: cancer stem cell viability inhibitors, primary screen, luminescence. cancer stem cell-like cells viability. inhibition, % at 7.5 µM. 300,000 tested, 1.1% active. AID 2717, 2010; in the data active = inhibition above about 75%; inconclusive = no clear call, values can overlap the other calls; tested in HMLE shEcad cells
Mdm2 MdmX PPI: inhibitors of human Mdm2-MdmX association, primary screen, cell-based, luminescence, split luciferase, SaOS-2, uHTS; Protein Mdm4 (Homo sapiens) + E3 ubiquitin-protein ligase Mdm2 (Homo sapiens), …; SaOS-2 split-luciferase Mdm2/MdmX complementation; inhibition, % at 8 µM; 330,000 tested, 3% active;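 active = inhibition of at least 50% at 8 µM in the primary screen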
Target sequence (O15151 whole entry, looked up): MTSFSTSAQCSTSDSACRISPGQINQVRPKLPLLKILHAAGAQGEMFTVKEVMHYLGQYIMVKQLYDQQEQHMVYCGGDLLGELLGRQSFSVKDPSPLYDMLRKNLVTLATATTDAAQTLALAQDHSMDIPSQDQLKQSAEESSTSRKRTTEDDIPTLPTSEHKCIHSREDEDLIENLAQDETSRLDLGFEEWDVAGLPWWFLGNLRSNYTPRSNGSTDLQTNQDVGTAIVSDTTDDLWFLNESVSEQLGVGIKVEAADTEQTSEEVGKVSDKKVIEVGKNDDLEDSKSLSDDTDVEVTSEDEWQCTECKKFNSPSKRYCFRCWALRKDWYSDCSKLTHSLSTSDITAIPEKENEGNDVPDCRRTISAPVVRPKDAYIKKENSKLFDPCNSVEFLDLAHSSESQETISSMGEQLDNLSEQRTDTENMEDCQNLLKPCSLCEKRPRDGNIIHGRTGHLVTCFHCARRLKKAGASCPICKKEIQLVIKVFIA
Target sequence (Q00987 whole entry, looked up): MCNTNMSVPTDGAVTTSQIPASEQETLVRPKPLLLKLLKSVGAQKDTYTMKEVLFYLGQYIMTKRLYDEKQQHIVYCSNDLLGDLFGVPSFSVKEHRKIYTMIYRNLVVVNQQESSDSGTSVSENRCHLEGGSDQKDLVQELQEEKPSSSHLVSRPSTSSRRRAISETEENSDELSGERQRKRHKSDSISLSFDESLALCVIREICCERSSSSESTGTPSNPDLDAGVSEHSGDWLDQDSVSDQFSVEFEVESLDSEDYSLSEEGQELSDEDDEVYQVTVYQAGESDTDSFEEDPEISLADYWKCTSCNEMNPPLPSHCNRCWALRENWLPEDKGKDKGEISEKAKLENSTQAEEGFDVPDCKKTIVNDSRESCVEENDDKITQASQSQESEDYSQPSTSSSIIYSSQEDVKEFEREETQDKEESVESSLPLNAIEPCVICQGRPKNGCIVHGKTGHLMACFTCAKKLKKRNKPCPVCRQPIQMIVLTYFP
Mdm2 MdmX conf: Mdm2-MdmX complex disruptors, retested hits, confirmation, luminescence, single concentration. inhibition, % at 8 µM. Mdm2-MdmX binding, luminescent assay. shares compounds with Mdm2 MdmX PPI. AID 489028, 2010. 10,000 tested, 55% active; in the data active = inhibition above about 40%
FLuc counter: full-length luciferase signal inhibition, confirmation, counter-screen for Mdm2/MdmX interaction inhibitor project, cell-based, single concentration, SaOS-2; SaOS-2 full-length luciferase counterscreen, luminescence; inhibition, % at 8 µM; shares compounds with Mdm2 MdmX PPI; 6,200 tested, 77% active;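 active = mean inhibition at 8 µM reaching about 37%, which flags the compound as non-specific, limit read from the data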;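 also: p53-null SaOS-2 cells with luciferase driven by a doxycycline-inducible promoter; compound on cells about two nights before reading with doxycycline added after day one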
Large screens that a line does not name were inactive (follow-up assays come after a bar, where shown). An excerpt weighted towards active compounds, which were near 4.5% of everything screened.

O=C(Nc1ccc(Oc2ccc(NC(=O)Nc3ccccc3Cl)cc2)cc1)Nc1ccccc1Cl	Mdm2 MdmX PPI 54 | Mdm2 MdmX conf 41 | FLuc counter 47
CC(=O)Nc1cccc(NC(=O)Cc2cccs2)c1	none
O=C(c1ccc(Cl)cc1)C(CN1CCCC1)c1ccccc1 (stereo not drawn)	Mdm2 MdmX PPI 71 | Mdm2 MdmX conf inactive
O=C(Cc1ccc([N+](=O)[O-])cc1)Oc1ccccc1	none (no result: aSyn 5UTR inh, Jurkat NFkB inh, 697 NFkB inh, CSC inhib, Mdm2 MdmX PPI)
CCN1C(=NCCc2ccccn2)N[C@@H](c2cccc(C(F)(F)F)c2)C(C(=O)OC)=C1C	none (no result: aSyn 5UTR inh)
CCCCC(=O)NC(c1ccco1)c1cc(Cl)c2cccnc2c1O (stereo not drawn)	CSC inhib 102, Mdm2 MdmX PPI 63 | Mdm2 MdmX conf 56 | FLuc counter inactive
COc1ccc(NC(=O)COC(=O)c2ccc(OCc3ccccc3Cl)c(OC)c2)c(OC)c1	Mdm2 MdmX PPI 61 | Mdm2 MdmX conf inactive
COc1ccc(OC)c(S(=O)(=O)N2CCCC2C(=O)NC(C)c2ccccc2)c1 (stereo not drawn)	none
CN1CCN(c2cc3c(c4c2[nH]c2ccccc24)C(=O)CC(C)(C)C3)CC1	Mdm2 MdmX PPI 56.5 | Mdm2 MdmX conf inactive
COc1ccccc1C/C(N)=N/OC(=O)c1cccs1	Mdm2 MdmX PPI 51 (no result: Gli-Sufu antag, CSC inhib) | Mdm2 MdmX conf inactive
Nc1nc2ccccc2n1/N=C/c1ccc(Br)cc1	none
Cc1cc(C)c(C(=O)/C=C/c2ccc(C(C)C)cc2)c(=O)[nH]1	CSC inhib 84, Mdm2 MdmX PPI 86 | Mdm2 MdmX conf 97 | FLuc counter 56
COc1ccc(-c2cc(C(=O)N3CCN(c4cccc(C)c4C)CC3)c3ccccc3n2)cc1OC	Mdm2 MdmX PPI 75 | Mdm2 MdmX conf inactive
CCOc1ccccc1NC(=O)NNC(=O)c1ccc2ccccc2c1	Mdm2 MdmX PPI 60.2 (no result: CSC inhib) | Mdm2 MdmX conf 49.6 | FLuc counter 83.2
C=CCc1cccc(/C=N/NC(=O)CCC(=O)Nc2ccc(C)cc2)c1O	Mdm2 MdmX PPI 65.1 | Mdm2 MdmX conf 65.2 | FLuc counter 52.2
CCC1C(=O)N=C(SCC(=O)Nc2nc3ccccc3s2)NC1=O (stereo not drawn)	Mdm2 MdmX PPI 72 | Mdm2 MdmX conf inactive
Cc1ccc(-c2nnc(SCC(=O)NC3CCCC3)n2N)cc1	none (no result: aSyn 5UTR inh)
CC(C)(C)C(=O)NC(=S)Nc1cc(C(F)(F)F)ccc1N1CCOCC1	none
CCCC(=O)NC(C)C(c1cccs1)N1CCN(C)CC1 (stereo not drawn)	none (no result: CSC inhib)
COC(=O)/C=C/C(=O)Nc1cccc(C(F)(F)F)c1	none
c1ccc(CNCCC(Cc2ccccc2)c2ccco2)cc1 (stereo not drawn)	none
Cc1ccc(-n2c(C)cc(C3N=C(N)Nc4nc5ccccc5n43)c2C)c(C)c1 (stereo not drawn)	Mdm2 MdmX PPI 72 | Mdm2 MdmX conf inactive
Cc1cccc(NC(=O)c2cccc(S(=O)(=O)NCc3ccccc3)c2)n1	none
O=C1NN(c2ccccc2)C(=O)/C1=C/c1ccc(Sc2ccc(Cl)cc2)o1	none (no result: Jurkat NFkB inh, 697 NFkB inh)
O=C(NCc1ccc(Cl)cc1)c1cc(S(=O)(=O)N2CCCCC2)c[nH]1	none
Cc1cc(NC(=O)C2CCCCC2)n(-c2nc3ccccc3[nH]2)n1	Mdm2 MdmX PPI 57 | Mdm2 MdmX conf 43 | FLuc counter 68
CCCCc1ccc(NC(=O)CSc2nc(=O)n(CCN(CC)CC)c3c2CCC3)cc1	CSC inhib 80, Mdm2 MdmX PPI 59 | Mdm2 MdmX conf inactive | FLuc counter 62
CCCCCCOC(=O)C(C#N)c1nc2ccccc2nc1N1CCN(CC)CC1 (stereo not drawn)	Mdm2 MdmX PPI 60 | Mdm2 MdmX conf inactive | FLuc counter 70
Cc1cccc(/C=C/c2nc3ccccc3c(=O)n2Cc2ccccc2)c1	none
N=c1n(CC(=O)c2cccc([N+](=O)[O-])c2)c2ccccc2n1Cc1ccccc1	Mdm2 MdmX PPI 92 | Mdm2 MdmX conf inactive
Cc1ccc(NCc2nnc(SCC(=O)c3ccc4c(c3)OCCO4)o2)c(C)c1	Mdm2 MdmX PPI 57 (no result: CSC inhib) | Mdm2 MdmX conf inactive
C=C(C)CCC1(C)NC(=O)N(c2ccccc2)N1 (stereo not drawn)	none
O=C1CC(N(CCc2ccccc2)C(=S)Nc2ccccc2)C(=O)N1c1ccc(F)cc1 (stereo not drawn)	none
CC(=O)c1c(N2CCN(C(=O)c3ccco3)CC2)nc(=S)n(-c2ccccc2)c1C	none
Cc1noc(C)c1C(=O)Nc1cc(Cl)ccc1N1CCOCC1	none (no result: aSyn 5UTR inh)
CCOC(=O)/C=c1\s/c(=C\c2ccccc2C)c(=O)n1CC(=O)NCc1ccc2c(c1)OCO2	Mdm2 MdmX PPI 92.1 | Mdm2 MdmX conf 67.5 | FLuc counter 44.1
C/C(=N\NC(=O)c1cccc(S(=O)(=O)N2CCOCC2)c1)c1ccc(O)cc1	none (no result: aSyn 5UTR inh)
NC(=O)c1sc2nc3c(c(-c4ccco4)c2c1N)CCC3	Mdm2 MdmX PPI 77 | Mdm2 MdmX conf 55 | FLuc counter inactive
Cc1ccc(S(=O)(=O)CC(=O)Nc2ccccn2)cc1	none
O=C(N/N=C/c1ccco1)c1cc2ccccc2o1	none
CCCCn1c(C)nc2cc(S(=O)(=O)N3CCOCC3)ccc21	none (no result: aSyn 5UTR inh)
O=c1c2c3c(sc2nc(N2CCNCC2)n1-c1cccc(Cl)c1)CCCCC3	Mdm2 MdmX PPI 67 (no result: Gli-Sufu antag) | Mdm2 MdmX conf inactive
CCOc1ccc(N2C(=O)S/C(=C\c3cc(OC)c(OC)c(OC)c3)C2=O)cc1	Mdm2 MdmX PPI 53 | Mdm2 MdmX conf inactive
O=C(Oc1ccccc1)N1CCN(C(=O)c2ccco2)CC1	none
Cc1ccc(-c2nc(C(=O)NCCCN(C)C)cc3c2[nH]c2ccccc23)cc1	Mdm2 MdmX PPI 66.4 | Mdm2 MdmX conf inactive
CCN(CC)c1ccc(NC(=O)c2ccc(=O)[nH]c2)cc1S(=O)(=O)Nc1ccccc1OC	Mdm2 MdmX PPI 50.1 | Mdm2 MdmX conf 56.0 | FLuc counter 54.4
O=C(/C=C/c1ccc(Br)cc1)c1ccc(NC2=NCCCS2)cc1	Mdm2 MdmX PPI 101 (no result: CSC inhib) | Mdm2 MdmX conf inactive | FLuc counter 77
O=C(NCc1ccco1)c1ccc2c(=O)n(-c3ccccc3)c(=S)[nH]c2c1	Mdm2 MdmX PPI 50.2 | Mdm2 MdmX conf inactive
